Test results: PubChem BioAssay AID743279 (National Center for Advancing Translational Sciences (NCATS), 2014)
Screen size: about 360,000 compounds; about 17,000 (4.7%) were called active. Roughly 5% stayed inconclusive and do not appear here. This is one part of a sample in which actives are shown more often than they occur. No stated cut-off is given here; in the data, active means activity change below about -50%; inconclusive means mostly about -30% to -49%; inactive means weaker than that.

Test: qHTS for Inhibitors of Inflammasome Signaling: IL-1-beta AlphaLISA Primary Screen
Conditions: THP-1 LPS/ATP IL-1B secretion, 16 h; at 57.5 µM, stronger effect = lower value
Excerpt: Inflammasomes are a set of intracellular multi-protein complexes that enable autocatalytic activation of inflammatory caspases and drive the innate immune response to counter harmful agents. […] A qHTS assay, based on AlphaLISA technology, was developed to screen the Molecular Libraries Small Molecule Repository (MLSMR) to look for novel inflammasome inhibitors. The assay detects IL-1B using AlphaLISA anti-IL-1B acceptor and donor beads. A decreased emission signal, indicating reduced IL-1B secretion, is the desired outcome for this assay. NIH Chemical Genomics Center [NCGC] NIH Molecular Libraries Probe Centers Network [MLPCN] MLPCN Grant: MH095513 Assay Provider: Shyam Biswal Ph.D., Johns Hopkins University Immunity. 2012 Jul 27;37(1):85-95. PMID: 22819042 [2] Curr Pharm Des. 2012;18(16):2320-8. PMID: 22390695
Three microliters containing 3000 THP-1 cells were dispensed into the wells of solid, white, tissue culture treated Greiner 1,536-well plates. Library compounds and positive control, Glyburide, were pin-transferred (23 nL) by a Kalypsys pin-tool equipped with a 1,536-pin array, resulting in final compound concentration ranges of 2.5 nM to 57.5 uM. After 1 hr of cell culture incubation (37 °C, 5% CO2), 1 microL of 1 microg/mL lipopolysaccharide (250 ng/mL, final) and 5 mM ATP (1.25 mM, final) were added to stimulate the cells. After 16 hr of cell culture incubation with the compounds, 1.5 uL of anti-IL-1B acceptor beads (6 ug/mL, final) and biotinylated antibody (0.6 nM, final) were added to the plate, followed by a 1 hr incubation at ambient temperature. To detect the secreted IL-1B, 1.5 uL of AlphaLISA SA-Donor beads (24 ug/mL, final) were added, followed by 30 min of incubation in the dark at ambient temperature. The AlphaLISA signal was read by a PerkinElmer EnVision plate reader with an ultrasensitive luminescence detector and 1536 Plate HTS AlphaScreen aperture (excitation of 680nm and emission of 615nm).
On the % scale 0 is the no-effect control and ±100 the full control effect.

Activity change, active:
Cc1nc2nc(SCC(=O)NCc3ccco3)nn2c(C)c1Cc1ccccc1 -78.8%, COc1ccc(C(=O)/C=C/c2cccnc2)c(OC)c1 -96.6%, COc1ccc(-c2nc3cc(C)ccn3c2NC2CCCCC2)cc1SC1CCCCC1 -85%, N=c1n(CCc2ccccc2)c2ccccc2n1Cc1ccccc1F -81.4%, CCOc1cc(/C=C2\SC(N3CCCC(C)C3)=NC2=O)ccc1O (stereo not given) -57.3%, O=[N+]([O-])c1ccc(N/N=C/c2ccccc2)cc1 -59.6%, CCOc1ccc2[nH]c(=O)c(CN(Cc3nnnn3Cc3ccccc3)CC3CCCO3)cc2c1 (stereo not given) -63.9%, Cc1c(NC(=O)c2coc(=O)c(Br)c2)c(=O)n(-c2ccccc2)n1C -72.5%, COc1cc2c(cc1OC)C(Cc1cc(OC)c(OC)cc1[N+](=O)[O-])=NCC2 -58.9%

Activity change, inactive:
COc1ccc(C(C)C)cc1-c1ccc2nncn2c1 15.9%, CCCCN1C(=O)C(CC(=O)NCc2cccs2)CC(C(=O)N2CCOCC2)=C1C (stereo not given) 34.2%, O=C(CN1C(=O)NC2(CCOc3ccccc32)C1=O)NCc1ccc(F)cc1 (stereo not given) -15.8%, CCCN(C(=O)COC(=O)CNS(=O)(=O)c1ccc(NC(C)=O)cc1)C1CCS(=O)(=O)C1 (stereo not given) 14.5%, Cc1ccc(NC(=O)CCCNC(=O)c2ccc(Cl)cc2)cc1S(=O)(=O)N1CCCCC1 -6.38%, Cc1ccc(C(=O)CSc2ccccc2C(=O)O)cc1 5.18%, CC(=O)Nc1cccc(-c2ccnc3c2CC(C)(C(=O)NCc2ccco2)O3)c1 (stereo not given) 78.5%, CSCCC(NS(=O)(=O)c1ccc(C)cc1)C(=O)NCCc1c[nH]c2ccccc12 (stereo not given) -1.87%, COc1ccc(-n2c(Cc3cccn3C)nnc2SCC(=O)Nc2cc(C)cc(C)c2)cc1 -24.7%, CCCCN1C[C@H](c2ccc(Br)cc2)[C@@H](CC(=O)Nc2ccc(Br)cc2)C1=O -5.58%, C=CCC[C@H](Cc1ccc(F)cc1)C(=O)OC[C@H](C)NC(=O)[C@H](CC=C)CC(=O)N(CCO)Cc1ccccc1 -17.2%, CN1CCN(C(=O)C2=C[C@H](c3ccc4c(c3)OCO4)C[C@H](OCc3ccc(CO)cc3)O2)CC1 -10.6%, Cc1cc(C(C)(C)C)cc(S(=O)(=O)Nc2ccc(C(=O)O)cc2)c1C 0%, O=C(OCC(=O)N1CCCCCC1)c1cccc(Cl)c1Cl 9.58%, CC(O)CNCCOc1cccc(Oc2ccccc2)c1 (stereo not given) -29%, CC(C)C(=O)NC(NC(=S)NC1CCS(=O)(=O)C1)C(Cl)(Cl)Cl (stereo not given) 15.4%, COC(=O)c1ccccc1Sc1c(/C=N/OCc2ccc(Cl)cc2)c(C(F)(F)F)nn1C 20.2%, CC(=O)c1cc(CN2CCC(C(=O)Nc3cccc(-c4cscn4)c3)CC2)cs1, COC(=O)c1ccc(N2CCOCC2)c(NC(=O)c2ccc3c(c2)OCCO3)c1 18.4%, CN(CC(=O)NCC(c1ccccc1)N1CCCC1)S(=O)(=O)c1ccc(Cl)cc1 (stereo not given) -22.9%, CN(CC(=O)Nc1cccc(F)c1)C(=O)CC1CCCC1 0.0851%, CC(=O)NC(c1ccccc1)c1nc(-c2ccccc2C)cs1 (stereo not given) 0.953%, COc1cc(CN2CCC(n3nccc3NC(=O)CCCc3ccccc3)CC2)ccc1O 0%, CCOC(=O)C1=CCC(c2ccc(F)cc2)N(S(=O)(=O)c2ccc(C)cc2)C1 (stereo not given) 30.7%, CCN(C(=O)CSc1nnc2ccccn12)C1CCS(=O)(=O)C1 (stereo not given) -2.9%, Cc1cccc(C)c1NC(=S)N1CCCCCC1 5.87%, O=S(=O)(Nc1cc(Cl)ccc1N1CCOCC1)c1ccccc1Cl -27.8%, O=C(Cn1cc(C(=O)C2CC2)c2ccccc21)Nc1ccccc1Cl -2.81%, CCOc1ccccc1NC(=O)Cn1ncc2ccc([N+](=O)[O-])cc21 10.8%, O=C1NC[C@H](CCCCN2C[C@H](Cc3ccccc3)N(Cc3ccccc3)C(=O)C2=O)N(CCc2ccc(O)cc2)C1=O 0%, CC1(C(=O)NS(=O)(=O)c2ccc(C#N)cc2)CCN1C(=O)c1ccc(C2CCCCC2)cc1 (stereo not given) 12.1%, Cc1ccc2nc(SCc3nnc(-c4ccccc4[N+](=O)[O-])o3)c(C#N)cc2c1 24.6%, CCCCNC(=O)C[C@@H]1C[C@@]2(C(=O)OC)CC(C)(C)CC=C2N(Cc2ccco2)C1=O -1.57%, FC(F)(F)Oc1ccccc1C(c1nnnn1C1CCCCC1)N1CCN(C/C=C/c2ccccc2)CC1 (stereo not given) -26.5%, OCC1(CCOc2ccccc2)CCN(Cc2cn[nH]c2-c2ccccc2)CC1 -2.13%, O=C(Nc1ccccc1F)c1ccccc1-c1ccc(C(F)(F)F)cc1 9.12%
